In PubChem BioAssay (EPA / NIEHS):
“And” between values parts separate entries of the source, which are not always exact repeats. Identical values can stand only once. A structure can be active in one record and inactive in another. The source made the active and inactive calls. How the source made its calls: active means hit-call score of the fitted dose curve at least 0.9, where 1 is the maximum; inactive means score below 0.9.

Tests used:
[1] = ATG_CRE_CIS: Attagene CIS-FACTORIAL HepG2 Assay for human cAMP Responsive Element (CRE) binding protein 3 (AID 2282926); settings: HepG2 CRE cis-reporter, Attagene multiplexed mRNA; actives raise or lower the signal
Procedure, shortened: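 Human liver HepG2, transient MRTU transfection, 24 h compound exposure. Total RNA → oligo(dT) RT → PCR → 6-FAM primer extension → HpaI cut → CE. Activity called both directions vs DMSO.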

[2] = molecular target: CCAAT/enhancer-binding protein beta (Homo sapiens) (UniProt P17676); test: ATG_C_EBP_CIS: Attagene CIS-FACTORIAL HepG2 Assay for human CCAAT/Enhancer Binding Protein (C/EBP) beta (AID 2282927); settings: HepG2 Attagene cis-factorial transcription factor reporter; actives raise or lower the signal
Procedure, shortened: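 HepG2, transient MRTU transfection, 24 h treatment. RT-PCR plus CE fluorescence; DMSO negative control, bidirectional fit.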

[3] = ATG_CMV_CIS: Attagene CIS-FACTORIAL HepG2 Assay for human CMV (Internal Marker) (AID 2282928); settings: HepG2 CMV promoter reporter, transcription factor profiling; actives raise or lower the signal;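 further: endpoint acts as a background internal control marker rather than a target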
Procedure, shortened: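 Endogenous transcription factor activity read in HepG2 via transfected cis-promoter reporter units. After 24 h dosing, reporter mRNA measured by RT-PCR/capillary electrophoresis; gain or loss of signal fit relative to DMSO.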

[4] = ATG_DR4_LXR_CIS: Attagene CIS-FACTORIAL HepG2 Assay for human Liver X Receptor (LXR), DR4 submotif (AID 2282929); settings: HepG2 Attagene DR4 cis-reporter, mRNA transcription; actives raise or lower the signal
Procedure, shortened: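 HepG2, transient MRTU transfection, cis-element (DR4) promoter; 24 h compound exposure; total RNA → oligo(dT) RT → PCR → 6-FAM primer extension → HpaI cut → CE. Gain/loss vs DMSO, bidirectional fit.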

[5] = molecular target: Aryl hydrocarbon receptor (Homo sapiens) (UniProt P35869); test: ATG_Ahr_CIS: Attagene CIS-FACTORIAL HepG2 Assay for human Aryl Hydrocarbon Receptor (Ahr) (AID 2282930); settings: HepG2 AhR cis-factorial reporter transcription; actives raise or lower the signal
Procedure, shortened: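 Endogenous factor activity is tracked through cis-promoter reporter units transfected into HepG2 cells. Transcript levels at 24 h are read by fluorescent RT-PCR and capillary electrophoresis, with activity in either direction scored relative to DMSO.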

[6] = ATG_AP_1_CIS: Attagene CIS-FACTORIAL HepG2 Assay for human Activator Protein 1 (AP-1) (AID 2282931); settings: HepG2 Attagene cis-factorial AP-1 reporter mRNA; actives raise or lower the signal
Procedure, shortened: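 Transient MRTU transfection of HepG2 → 24 h chemical treatment → RNA isolation, RT-PCR, 6-FAM labelling, HpaI digest → capillary electrophoresis. Fit: bidirectional, DMSO negative control.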

[7] = ATG_AP_2_CIS: Attagene CIS-FACTORIAL HepG2 Assay for human Activator Protein 2 (AP-2) (AID 2282932); settings: HepG2 AP-2 cis-reporter, Attagene transcription factor profiling; actives raise or lower the signal
Procedure, shortened: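 Multiplexed mRNA reporter assay in HepG2: cis-regulated units report endogenous factor activity after 24 h treatment. Fluorescence from capillary electrophoresis of RT-PCR products gives the signal, with DMSO as baseline.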

[8] = ATG_BRE_CIS: Attagene CIS-FACTORIAL HepG2 Assay for human Bone Morphogenetic Protein (BMP) Response Element (BRE) (AID 2282933); settings: HepG2 BMP response element reporter, Attagene transcription factor profiling; actives raise or lower the signal
Procedure, shortened: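 A HepG2 multiplex reporter system measured inducible reporter mRNA 24 h post-dosing. Detection: RT-PCR, 6-FAM primer extension, HpaI digestion, capillary electrophoresis. Activity fitted bidirectionally relative to DMSO.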

[9] = molecular target: Transcription factor E2F1 (Homo sapiens) (UniProt Q01094); test: ATG_E2F_CIS: Attagene CIS-FACTORIAL HepG2 Assay for human E2F Transcription Factor 1 (AID 2282935); settings: HepG2 Attagene cis-reporter, E2F reporter RNA transcripts; actives raise or lower the signal
Procedure, shortened: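 Measures reporter transcript levels via RT-PCR with capillary electrophoresis detection in HepG2 cells harboring cis-regulated reporter units; 24 h post-dose; bidirectional curve fitting with DMSO as baseline.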

[10] = ATG_E_Box_CIS: Attagene CIS-FACTORIAL HepG2 Assay for human Enhancer Box (E-box) (AID 2282936); settings: HepG2 E-box cis-reporter transcription, actives raise or lower the signal
Procedure, shortened: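 First, HepG2 cells receive multiple cis-regulated reporter constructs by transient transfection. Next, chemicals are applied for 24 h. Finally, reporter mRNA is quantified via RT-PCR and capillary electrophoresis, with DMSO as baseline.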

[11] = ATG_M_61_CIS: Attagene CIS-FACTORIAL HepG2 Assay for M61 Transcription Factor (Internal Marker) (AID 2282937); settings: HepG2 Attagene CIS-FACTORIAL M61 internal marker reporter; actives raise or lower the signal
Procedure, shortened: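 Human liver HepG2, transient MRTU transfection (cis promoter elements), 24 h compound. Total RNA → oligo(dT) RT → PCR → FAM label → HpaI → CE. Internal background marker; bidirectional fitting, DMSO = baseline.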

[12] = ATG_EGR_CIS: Attagene CIS-FACTORIAL HepG2 Assay for human Early Growth Response 1 (EGR1) (AID 2282938); settings: HepG2 Attagene CIS-FACTORIAL EGR reporter mRNA; actives raise or lower the signal
Procedure, shortened: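 Transient transfection of human HepG2 with multiple cis-regulated reporter units, chemical exposure 24 h, total RNA isolated. Reverse transcription, PCR, fluorescent labelling and capillary electrophoresis quantify reporter transcripts; activity fitted bidirectionally against DMSO.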

[13] = ATG_Ets_CIS: Attagene CIS-FACTORIAL HepG2 Assay for human Erythroblast Transformation Specific (ETS) (AID 2282941); settings: HepG2 ETS cis-reporter transcription, actives raise or lower the signal
Procedure, shortened: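 Steps: transfect HepG2 with multiple reporter units; treat compound 24 h; isolate RNA, DNase-treat, reverse-transcribe; PCR-amplify, label with 6-FAM, digest with HpaI; separate by capillary electrophoresis. Activity fitted both directions versus DMSO.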

[14] = molecular target: Hepatocyte nuclear factor 3-beta (Homo sapiens) (UniProt Q9Y261); test: ATG_FoxA2_CIS: Attagene CIS-FACTORIAL HepG2 Assay for human Forkhead box A2 (FOXA2) (AID 2282942); settings: HepG2 cis-reporter transcription factor activity, 24 h; actives raise or lower the signal
Procedure, shortened: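 Transient MRTU transfection of HepG2 liver cells; 24 h treatment; total RNA → oligo(dT) RT → PCR → FAM primer extension → HpaI cut → CE. Bidirectional fit vs DMSO.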

[15] = ATG_FoxO_CIS: Attagene CIS-FACTORIAL HepG2 Assay for human Forkhead box O (FoxO) (AID 2282943); settings: HepG2 Attagene cis-reporter, FoxO element, mRNA; actives raise or lower the signal
Procedure, shortened: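 Transfected HepG2 reporter cells exposed to test chemical for 24 h; reporter RNA measured by reverse transcription, PCR and fluorescent capillary electrophoresis; curves fitted for increases and decreases against DMSO.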

[16] = ATG_GATA_CIS: Attagene CIS-FACTORIAL HepG2 Assay for human GATA Binding Protein (AID 2282944); settings: HepG2 GATA cis-element reporter, Attagene multiplex mRNA; actives raise or lower the signal
Procedure, shortened: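 Transfected cis-reporter HepG2 cells were treated with chemicals for 24 hours. Total RNA was then converted to cDNA, amplified with reporter-specific primers and analysed by fluorescent capillary electrophoresis, using DMSO-treated wells as baseline.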

[17] = ATG_GLI_CIS: Attagene CIS-FACTORIAL HepG2 Assay for human Zinc Finger Protein GLI1 (AID 2282945); settings: HepG2, Attagene cis-factorial reporter mRNA, GLI element; actives raise or lower the signal
Procedure, shortened: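 Transiently transfected HepG2 cells report endogenous transcription factor activity via cis-element-driven reporter units. After 24 h compound exposure, reporter mRNA was measured by RT-PCR with capillary electrophoresis; bidirectional fitting against DMSO baseline.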

[18] = molecular target: Retinoic acid receptor alpha (Homo sapiens) (UniProt P10276); test: ATG_DR5_RAR_CIS: Attagene CIS-FACTORIAL HepG2 Assay for human Retinoic Acid Receptor Alpha (RARE), DR5 submotif (AID 2282934); settings: HepG2 Attagene cis-factorial RARE DR5 reporter, mRNA; actives raise or lower the signal;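 on AC50: reporter responds to endogenous RAR alpha beta and gamma in HepG2 not RARA alone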
Procedure, shortened: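 After 24 h of chemical exposure, transiently transfected HepG2 cells were lysed for total RNA; the DR5-regulated reporter transcript was quantified via RT-PCR and capillary electrophoresis, with activity fitted bidirectionally against DMSO.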

[19] = ATG_ERE_CIS: Attagene CIS-FACTORIAL HepG2 Assay for Estrogen Response Element (ERE) (AID 2282940); settings: HepG2 ERE cis-reporter, Attagene RNA transcript; actives raise or lower the signal
Procedure, shortened: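 Human liver cells (HepG2) bearing transiently transfected, promoter-regulated reporter units were exposed 24 h. Reporter mRNA induction was detected by capillary electrophoresis of labelled RT-PCR products and fitted bidirectionally to DMSO.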

[20] = ATG_M_19_CIS: Attagene CIS-FACTORIAL HepG2 Assay for M19 Transcription Factor (Internal Marker) (AID 2282939); settings: HepG2 Attagene CIS-FACTORIAL M19 internal marker reporter; actives raise or lower the signal
Procedure, shortened: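 Chemical-treated HepG2 (24 h) with MRTU constructs; reporter transcripts detected by fluorescent RT-PCR fragment analysis on capillary electrophoresis. Internal background marker, DMSO as baseline.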

Measured: AC50

Sequence of Retinoic acid receptor alpha (Homo sapiens) (P10276 whole entry, looked up): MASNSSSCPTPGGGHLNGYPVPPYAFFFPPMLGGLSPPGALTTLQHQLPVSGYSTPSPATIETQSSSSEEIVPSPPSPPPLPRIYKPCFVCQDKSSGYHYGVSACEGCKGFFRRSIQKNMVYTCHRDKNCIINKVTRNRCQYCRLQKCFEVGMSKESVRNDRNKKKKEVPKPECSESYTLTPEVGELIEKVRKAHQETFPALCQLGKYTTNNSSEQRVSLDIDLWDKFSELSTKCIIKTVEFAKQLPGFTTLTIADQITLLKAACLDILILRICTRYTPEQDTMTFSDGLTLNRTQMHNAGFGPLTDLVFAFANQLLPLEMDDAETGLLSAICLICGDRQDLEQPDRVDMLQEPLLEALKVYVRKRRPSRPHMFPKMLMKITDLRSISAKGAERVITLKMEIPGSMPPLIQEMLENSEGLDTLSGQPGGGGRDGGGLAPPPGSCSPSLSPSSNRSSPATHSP
Sequence of Aryl hydrocarbon receptor (Homo sapiens) (P35869 whole entry, looked up): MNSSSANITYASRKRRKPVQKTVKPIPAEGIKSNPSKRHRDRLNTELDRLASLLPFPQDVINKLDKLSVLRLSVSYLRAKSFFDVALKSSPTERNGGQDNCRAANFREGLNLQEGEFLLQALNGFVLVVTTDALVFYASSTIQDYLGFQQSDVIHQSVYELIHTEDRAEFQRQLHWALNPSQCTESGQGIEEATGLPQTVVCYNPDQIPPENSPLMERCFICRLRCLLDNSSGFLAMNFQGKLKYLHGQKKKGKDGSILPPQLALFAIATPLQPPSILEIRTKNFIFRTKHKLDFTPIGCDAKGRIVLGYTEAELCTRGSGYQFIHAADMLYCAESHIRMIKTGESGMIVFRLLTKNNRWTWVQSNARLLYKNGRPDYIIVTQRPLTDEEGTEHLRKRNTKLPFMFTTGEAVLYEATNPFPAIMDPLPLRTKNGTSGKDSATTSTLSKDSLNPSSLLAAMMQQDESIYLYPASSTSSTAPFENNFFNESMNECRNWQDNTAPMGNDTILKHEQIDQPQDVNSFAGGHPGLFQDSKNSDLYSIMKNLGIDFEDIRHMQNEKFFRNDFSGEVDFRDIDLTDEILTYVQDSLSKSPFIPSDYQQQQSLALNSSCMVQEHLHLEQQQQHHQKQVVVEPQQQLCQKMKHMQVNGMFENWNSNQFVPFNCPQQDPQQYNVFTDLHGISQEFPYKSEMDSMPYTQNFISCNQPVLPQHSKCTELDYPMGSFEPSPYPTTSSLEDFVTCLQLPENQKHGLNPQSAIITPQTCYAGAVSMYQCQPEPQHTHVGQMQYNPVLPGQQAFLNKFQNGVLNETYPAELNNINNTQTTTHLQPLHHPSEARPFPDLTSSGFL
Sequence of Hepatocyte nuclear factor 3-beta (Homo sapiens) (Q9Y261 whole entry, looked up): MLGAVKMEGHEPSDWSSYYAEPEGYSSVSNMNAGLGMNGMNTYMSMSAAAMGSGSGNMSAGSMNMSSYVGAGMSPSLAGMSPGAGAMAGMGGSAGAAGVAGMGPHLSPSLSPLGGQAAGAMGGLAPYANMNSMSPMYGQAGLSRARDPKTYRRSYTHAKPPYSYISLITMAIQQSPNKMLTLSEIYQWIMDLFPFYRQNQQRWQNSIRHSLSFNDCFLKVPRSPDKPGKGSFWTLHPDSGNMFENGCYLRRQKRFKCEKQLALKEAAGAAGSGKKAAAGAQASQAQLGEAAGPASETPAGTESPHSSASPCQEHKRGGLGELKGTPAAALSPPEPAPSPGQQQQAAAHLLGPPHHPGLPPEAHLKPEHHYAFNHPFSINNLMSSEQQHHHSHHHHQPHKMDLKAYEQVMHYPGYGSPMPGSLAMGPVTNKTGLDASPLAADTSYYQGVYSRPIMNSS
Sequence of Transcription factor E2F1 (Homo sapiens) (Q01094 whole entry, looked up): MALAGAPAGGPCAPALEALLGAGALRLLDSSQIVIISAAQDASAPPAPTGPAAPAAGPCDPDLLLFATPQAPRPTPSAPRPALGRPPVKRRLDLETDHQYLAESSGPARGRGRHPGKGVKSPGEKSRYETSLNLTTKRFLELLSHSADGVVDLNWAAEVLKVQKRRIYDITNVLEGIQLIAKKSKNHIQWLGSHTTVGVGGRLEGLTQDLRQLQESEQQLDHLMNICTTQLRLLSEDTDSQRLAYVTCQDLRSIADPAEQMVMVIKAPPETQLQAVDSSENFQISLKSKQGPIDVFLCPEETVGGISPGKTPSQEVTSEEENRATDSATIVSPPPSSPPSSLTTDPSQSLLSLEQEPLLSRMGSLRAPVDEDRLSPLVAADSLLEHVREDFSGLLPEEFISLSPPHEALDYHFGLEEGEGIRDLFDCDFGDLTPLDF
Sequence of CCAAT/enhancer-binding protein beta (Homo sapiens) (P17676 whole entry, looked up): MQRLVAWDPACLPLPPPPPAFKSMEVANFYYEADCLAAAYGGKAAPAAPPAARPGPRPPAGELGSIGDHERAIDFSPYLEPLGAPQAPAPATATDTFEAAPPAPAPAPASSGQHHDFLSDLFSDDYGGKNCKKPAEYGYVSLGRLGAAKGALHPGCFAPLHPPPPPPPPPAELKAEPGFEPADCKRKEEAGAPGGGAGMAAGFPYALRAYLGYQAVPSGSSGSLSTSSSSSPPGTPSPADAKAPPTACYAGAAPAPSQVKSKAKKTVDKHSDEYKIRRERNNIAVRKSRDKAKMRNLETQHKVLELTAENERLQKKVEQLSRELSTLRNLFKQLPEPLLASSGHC

Oc1ccc2ccccc2c1
active: [4] 100 µM | [5] 870 nM and 1.98 µM | [10] 8.89 µM
inactive: [1] | [2] | [3] | [6] | [7] | [8] | [9] | [10] | [11] | [12] | [13] | [14] | [15] | [16] | [17]

O=C(O)c1ccccc1C(=O)OCc1ccccc1
not listed: [20]
inactive: all other assays above

O=C(OCCCCCCOC(=O)c1ccccc1)c1ccccc1
inactive: all assays above

CCCCCCCCCCCO
not listed: [20]
inactive: all other assays above

CN1C(=O)CC[C@H]1c1cccnc1
not listed: [18] | [19]
inactive: all other assays above

COc1cccc([C@H](O)C2CCN(CCc3ccc(F)cc3)CC2)c1OC
active: [4] 100 µM | [10] 100 µM
not listed: [18] | [20]
inactive: all other assays above

CN(C)c1ccc(C(=C2C=CC(=[N+](C)C)C=C2)c2ccc(N(C)C)cc2)cc1
active: [2] 4.56 µM | [4] 2.86 µM | [6] 2.23 µM | [18] 2.58 µM | [10] 2.88 µM | [12] 2.23 µM | [19] 1.01 µM
inactive: all other assays above

O=C1O[C@H]([C@@H](O)CO)C(O)=C1O
inactive: [1] | [2] | [3] | [4] | [5] | [6] | [7] | [8] | [9] | [10] | [11] | [12] | [20] | [13] | [14] | [15] | [16] | [17]
active: [5] 62 µM

CC(C)(O)c1ccc(CNC(=O)c2cccnc2Oc2ccc3nonc3c2)cc1
not listed: [18]
inactive: all other assays above

COc1ccc2cc(S(=O)(=O)N[C@H](CC(=O)N[C@H](Cc3ccc(CN4[C@H](C)CCC[C@@H]4C)cc3)C(=O)N(C)C(C)C)c3ccc4c(c3)OCO4)ccc2c1
active: [1] 15.4 µM | [5] 14.7 µM | [6] 11 µM | [8] 11 µM | [9] 11 µM | [12] 11 µM
not listed: [18] | [20]
inactive: all other assays above

O=c1[nH]sc2ccccc12
active: [1] 45.4 µM
not listed: [18]
inactive: all other assays above

CC(C)(C)c1cc(/C=C2\SC(N)=NC2=O)cc(C(C)(C)C)c1O
active: [1] 18.9 µM | [3] 4.67 µM | [4] 6.65 µM | [6] 20.2 µM | [12] 8.13 µM
not listed: [18] | [20]
inactive: all other assays above

NC(=O)c1nc(-c2cccc(-c3cc(F)ccc3OCC(F)(F)C(F)(F)F)c2)n[nH]1
active: [1] 27.7 µM | [3] 12.1 µM | [4] 44.4 µM | [6] 24 µM | [8] 19.8 µM | [9] 16.8 µM | [12] 40.2 µM
not listed: [18]
inactive: all other assays above
